rCAG RNA binder: binders of r(CAG) RNA repeats, primary screen, biochemical, fluorescence; r(CAG) RNA repeat, TO-PRO-1 dye displacement fluorescence; inhibition, % at 3 µM; hit rate 1.3% among 370,000;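 active = inhibition above the plate cutoff, the mean of all test compounds on that plate plus 3 SD, cut at about 35% in these data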;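 note: higher means more dye released from RNA so lower well fluorescence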
GRIN3A LBD mod: binders of NR3A ligand-binding domain, primary screen, biophysical, differential scanning fluorimetry, uHTS | Glutamate receptor ionotropic, NMDA 3A (GRIN3A) ligand-binding domain | NR3A LBD differential scanning fluorimetry, Tm shift; 0% = protein alone, 100% = glycine-bound protein | Tm shift relative to glycine control, % at 25 µM | hit rate 2.5% among 340,000 | AID 1259313, 2017;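 active = melting temperature shift of at least 10% of the positive control shift, at one fixed dose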
NadD inh: inhibitors of S. aureus NadD, primary screen, biochemical, colorimetric, uHTS; purified NadD enzyme, colorimetric absorbance read-out; hit rate 0.78% among 360,000; inhibition, % at 20 µM; AID 602399, 2012; Nicotinate-nucleotide adenylyltransferase NadD (Staphylococcus aureus N315); in the data active = inhibition above about 26%
FAS-TE inh: FAS thioesterase domain inhibitors, primary screen, biochemical, fluorescence intensity, uHTS; Fatty acid synthase (Homo sapiens), P49327; recombinant FAS-TE, OMFH fluorogenic substrate, fluorescence endpoint; inhibition, % at 15 µM; hit rate 0.67% among 360,000; AID 602261, 2012;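 active = compounds whose normalised, plate-corrected inhibition of enzyme fluorescence in the single-dose primary screen is 50% or more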
Of the large screens only hits and unclear results are named; the others gave an inactive call. Shown are actives, neighbours in structure and some others; about 4.3% of the full set was active somewhere.

COc1ccc([N+](=O)[O-])cc1NC(=S)Nc1ccccc1	none
O=C1CSc2ccc(C(=O)N3CCCC(C(=O)N4CCCCC4)C3)cc2N1 (centres undefined)	none (no result: GRIN3A LBD mod, NadD inh, FAS-TE inh)
Cn1c2ccccc2c2nnc(SCC(N)=O)nc21	none
O=C1C2C(c3ccccc3)CC=CC2[C@H](c2ccc3ccccc3c2)N1Cc1ccccc1 (some centres undefined)	none
COc1cc(/C=N/NS(=O)(=O)c2ccc3ccccc3c2)ccc1OCCN1CCOCC1	GRIN3A LBD mod 15
CCOc1ccc(Nc2cc(C)c3ccccc3n2)cc1	GRIN3A LBD mod 22
COc1ccc(Cl)cc1NC(=O)c1nnn(CC(=O)Nc2ccc(C)c(C)c2)c1N	GRIN3A LBD mod 14
COc1ccccc1C/C(N)=N/OC(=O)COc1cccc(C)c1	GRIN3A LBD mod 13
O=C(CC(c1ccccc1)(c1ccccc1)c1ccccc1)N[C@@H](Cc1ccccc1)C(=O)O	none
CC(=O)Nc1c(-c2ccc(C(F)(F)F)cc2)nc2ncccn12	none (no result: GRIN3A LBD mod, NadD inh, FAS-TE inh)
Oc1ccc(/C=N/Nc2ccnc3cc(Cl)ccc23)c(O)c1	GRIN3A LBD mod 27.4
CCOC(=O)c1c(C)[nH]c(C(=O)COC(=O)/C=C/c2ccc(OC(F)F)cc2)c1C	GRIN3A LBD mod 13
O=C(CCc1ccccc1-c1ccccc1CCNC(=O)c1c(F)cccc1F)NCc1ccccc1	none (no result: GRIN3A LBD mod, NadD inh, FAS-TE inh)
CC(=O)Nc1ccc(S(=O)(=O)NCC2CCC(C(=O)NCCCN(C)Cc3ccccc3)CC2)cc1 (centres undefined)	GRIN3A LBD mod 15
Cc1ccc(S(=O)(=O)N2CCOC23CCN(S(=O)(=O)c2cccs2)CC3)cc1	GRIN3A LBD mod 12
CCCc1cc(=O)[nH]c(NCc2ccc(Cl)cc2)n1	none
CCC1(c2ccc(F)cc2)NC(=O)N(CC(=O)Nc2ccc(-c3nc4ccc(C)cc4s3)cc2)C1=O (centres undefined)	GRIN3A LBD mod 11
COC(=O)c1cc2c(c3c4cc(F)ccc4n(S(=O)(=O)c4ccccc4)c13)C(=O)N(Cc1ccc(C(F)(F)F)cc1)C2	none (no result: GRIN3A LBD mod, NadD inh, FAS-TE inh)
COC(=O)[C@]12C[C@H](CC(=O)N3CCCC3)C(=O)N(CCC3=CCCCC3)C1=C[C@H](COCc1ccccc1)O[C@@H]2C	none (no result: GRIN3A LBD mod, NadD inh, FAS-TE inh)
C=CCn1c(SCC(=O)NC23CC4CC(CC(C4)C2)C3)nc2cc(C(=O)O)ccc2c1=O	rCAG RNA binder 35
CCC(C(=O)OCC(=O)Nc1ccc(SC(F)F)cc1)c1ccccc1 (centres undefined)	GRIN3A LBD mod 12
COCCn1c(-c2ccc(SC)cc2)nc2c1c(=O)[nH]c(=O)n2CC(C)C	none
CC(C)(C)OC(=O)NCc1ccccc1/C=C/S(=O)(=O)NCc1ccc(F)cc1	none (no result: GRIN3A LBD mod, NadD inh, FAS-TE inh)
O=C(NC(=S)Nc1ccccc1N1CCCCC1)c1ccc(-c2cccc([N+](=O)[O-])c2)o1	none
O=C(Nc1ccc(F)c(Cl)c1)Nc1csc2ccccc12	GRIN3A LBD mod 39
COc1ccc(C(=O)N2CCCC(Nc3ccc(F)cc3)C2)c(OC)c1 (centres undefined)	GRIN3A LBD mod 13
CCNC(=O)C1CN(S(=O)(=O)c2ccccc2)CCN1S(=O)(=O)c1ccccc1 (centres undefined)	none
CC(=O)N1CCc2cc(C(=O)CN3CCCCC3)ccc21	GRIN3A LBD mod 13
Cc1ccnc(NC(c2ccccc2)c2ccc3cccnc3c2O)c1 (centres undefined)	GRIN3A LBD mod 147.9
Cc1ccccc1-c1nc(-c2ccc(NC(=O)c3ccc(Br)o3)cc2)no1	GRIN3A LBD mod 29
Cc1ccccc1CN1CCCCC(NC(=O)c2ccccc2)C1=O (centres undefined)	none (no result: GRIN3A LBD mod, NadD inh, FAS-TE inh)
CC(C)(C)n1nc(C2CC2)cc1NC(=O)Nc1ccccc1	none (no result: GRIN3A LBD mod, NadD inh, FAS-TE inh)

Assay outcomes (PubChem BioAssay)
